Data: PubChem BioAssay (EPA / NIEHS)
The source made the active and inactive calls. The calls were made as follows: active = hit-call score of the fitted dose curve at least 0.9, where 1 is the maximum; inactive = score below 0.9.

Experiments:
[1] = molecular target: Transcription factor E2F1 (Homo sapiens) (UniProt Q01094); assay: ATG_E2F_CIS: Attagene CIS-FACTORIAL HepG2 Assay for human E2F Transcription Factor 1 (AID 2282935); settings: HepG2 Attagene cis-reporter, E2F reporter RNA transcripts; actives raise or lower the signal
Transcription factor E2F1 (Homo sapiens), sequence (Q01094 whole entry, looked up): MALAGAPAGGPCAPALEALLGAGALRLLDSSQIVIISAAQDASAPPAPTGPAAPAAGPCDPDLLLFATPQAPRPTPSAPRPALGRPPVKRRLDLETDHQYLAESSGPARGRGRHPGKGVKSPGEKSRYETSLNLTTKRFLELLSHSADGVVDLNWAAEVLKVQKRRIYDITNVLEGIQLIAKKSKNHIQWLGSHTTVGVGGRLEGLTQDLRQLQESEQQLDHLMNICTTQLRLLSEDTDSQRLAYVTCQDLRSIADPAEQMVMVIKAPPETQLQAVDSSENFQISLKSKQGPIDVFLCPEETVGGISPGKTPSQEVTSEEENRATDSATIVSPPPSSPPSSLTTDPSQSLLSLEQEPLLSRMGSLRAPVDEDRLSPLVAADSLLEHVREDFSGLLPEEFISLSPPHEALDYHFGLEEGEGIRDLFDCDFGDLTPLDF
Outline: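 Gain or loss of reporter transcript, fitted against DMSO, reflects E2F1-driven transcription. Transiently transfected HepG2 dosed 24 h before RNA isolation. Quantified by fluorescent RT-PCR products separated by capillary electrophoresis.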

[2] = ATG_E_Box_CIS: Attagene CIS-FACTORIAL HepG2 Assay for human Enhancer Box (E-box) (AID 2282936); settings: HepG2 E-box cis-reporter transcription, actives raise or lower the signal
Outline: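 E-box-driven reporter transcripts measured in transiently transfected HepG2 after 24 h exposure: RNA reverse-transcribed, PCR-amplified, fluorescently labelled, digested and resolved by capillary electrophoresis. Gain or loss relative to DMSO.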

[3] = ATG_M_61_CIS: Attagene CIS-FACTORIAL HepG2 Assay for M61 Transcription Factor (Internal Marker) (AID 2282937); settings: HepG2 Attagene CIS-FACTORIAL M61 internal marker reporter; actives raise or lower the signal
Outline: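 Background-control endpoint: HepG2 cells with cis-regulated reporter constructs, 24 h exposure, reporter mRNA detected via fluorescent primer extension and capillary electrophoresis; values from bidirectional fitting with DMSO baseline.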

[4] = ATG_EGR_CIS: Attagene CIS-FACTORIAL HepG2 Assay for human Early Growth Response 1 (EGR1) (AID 2282938); settings: HepG2 Attagene CIS-FACTORIAL EGR reporter mRNA; actives raise or lower the signal
Outline: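 Endpoint derived by bidirectional fitting versus DMSO vehicle. Method: cis-promoter reporter units transfected into HepG2, 24 h dosing, RNA isolation, RT-PCR with 6-FAM primer extension and HpaI digestion, then capillary electrophoresis fluorescence detection.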

[5] = ATG_M_19_CIS: Attagene CIS-FACTORIAL HepG2 Assay for M19 Transcription Factor (Internal Marker) (AID 2282939); settings: HepG2 Attagene CIS-FACTORIAL M19 internal marker reporter; actives raise or lower the signal
Outline: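 Signals come from fluorescence of labelled reporter-specific PCR fragments resolved by capillary electrophoresis, following 24 h treatment of HepG2 cells transfected with cis-promoter reporter units; activity was fitted in both directions relative to DMSO.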

[6] = ATG_ERE_CIS: Attagene CIS-FACTORIAL HepG2 Assay for Estrogen Response Element (ERE) (AID 2282940); settings: HepG2 ERE cis-reporter, Attagene RNA transcript; actives raise or lower the signal
Outline: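 Fluorescence of capillary-separated, FAM-labelled reporter cDNA fragments indicates reporter mRNA levels in HepG2 cells exposed to chemicals for 24 h. Transient transfection with cis-regulated units; data fitted in both directions against DMSO.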

[7] = ATG_Ets_CIS: Attagene CIS-FACTORIAL HepG2 Assay for human Erythroblast Transformation Specific (ETS) (AID 2282941); settings: HepG2 ETS cis-reporter transcription, actives raise or lower the signal
Outline: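 RT-PCR/capillary electrophoresis fluorescence read-out of reporter mRNA; HepG2 transient multi-reporter transfection; 24 h compound exposure; gain or loss of signal fitted bidirectionally relative to DMSO.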

[8] = molecular target: Hepatocyte nuclear factor 3-beta (Homo sapiens) (UniProt Q9Y261); assay: ATG_FoxA2_CIS: Attagene CIS-FACTORIAL HepG2 Assay for human Forkhead box A2 (FOXA2) (AID 2282942); settings: HepG2 cis-reporter transcription factor activity, 24 h; actives raise or lower the signal
Hepatocyte nuclear factor 3-beta (Homo sapiens), sequence (Q9Y261 whole entry, looked up): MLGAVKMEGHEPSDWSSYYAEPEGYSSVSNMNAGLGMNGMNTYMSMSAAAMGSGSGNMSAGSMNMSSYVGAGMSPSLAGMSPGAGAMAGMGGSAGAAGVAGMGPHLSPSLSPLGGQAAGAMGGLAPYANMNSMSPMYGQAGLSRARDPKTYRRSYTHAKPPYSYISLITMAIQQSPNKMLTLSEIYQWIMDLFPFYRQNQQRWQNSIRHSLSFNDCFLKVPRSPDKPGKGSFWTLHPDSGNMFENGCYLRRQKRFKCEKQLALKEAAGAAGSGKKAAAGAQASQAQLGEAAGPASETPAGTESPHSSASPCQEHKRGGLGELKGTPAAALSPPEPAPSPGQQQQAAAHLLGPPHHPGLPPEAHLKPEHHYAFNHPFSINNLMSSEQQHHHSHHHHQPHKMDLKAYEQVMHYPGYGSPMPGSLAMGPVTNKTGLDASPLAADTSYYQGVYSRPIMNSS
Outline: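 Measured: reporter mRNA induction or loss in HepG2 transiently carrying multiple cis-regulated reporter units, 24 h after dosing. Quantified by RT-PCR plus capillary electrophoresis, normalised to DMSO.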

[9] = ATG_FoxO_CIS: Attagene CIS-FACTORIAL HepG2 Assay for human Forkhead box O (FoxO) (AID 2282943); settings: HepG2 Attagene cis-reporter, FoxO element, mRNA; actives raise or lower the signal
Outline: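 HepG2, transient MRTU transfection (cis element, endogenous TFs). Dose 24 h. TriZol RNA → oligo(dT) RT → PCR → 6-FAM primer extension → HpaI cut → CE. Gain/loss vs DMSO.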

[10] = ATG_GATA_CIS: Attagene CIS-FACTORIAL HepG2 Assay for human GATA Binding Protein (AID 2282944); settings: HepG2 GATA cis-element reporter, Attagene multiplex mRNA; actives raise or lower the signal
Outline: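 After transfecting HepG2 cells with multiple cis-regulated reporter units, chemicals are dosed for 24 h; isolated RNA undergoes RT-PCR and fluorescent labeling before capillary electrophoresis, with activity expressed against DMSO.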

[11] = ATG_GLI_CIS: Attagene CIS-FACTORIAL HepG2 Assay for human Zinc Finger Protein GLI1 (AID 2282945); settings: HepG2, Attagene cis-factorial reporter mRNA, GLI element; actives raise or lower the signal
Outline: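 Bidirectional curve fits relative to DMSO, using reporter mRNA levels from RT-PCR plus capillary electrophoresis. Cells were HepG2 transiently carrying cis-regulated reporter constructs, harvested 24 h after dosing.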

[12] = molecular target: Bile acid receptor (Homo sapiens) (UniProt Q96RI1); assay: ATG_IR1_CIS: Attagene CIS-FACTORIAL HepG2 Assay for human Nuclear Receptor Subfamily 1 Group H Member 4 (NR1H4), IR1 submotif (AID 2282946); settings: IR1 reporter transcription, actives raise or lower the signal
Bile acid receptor (Homo sapiens), sequence (Q96RI1 whole entry, looked up): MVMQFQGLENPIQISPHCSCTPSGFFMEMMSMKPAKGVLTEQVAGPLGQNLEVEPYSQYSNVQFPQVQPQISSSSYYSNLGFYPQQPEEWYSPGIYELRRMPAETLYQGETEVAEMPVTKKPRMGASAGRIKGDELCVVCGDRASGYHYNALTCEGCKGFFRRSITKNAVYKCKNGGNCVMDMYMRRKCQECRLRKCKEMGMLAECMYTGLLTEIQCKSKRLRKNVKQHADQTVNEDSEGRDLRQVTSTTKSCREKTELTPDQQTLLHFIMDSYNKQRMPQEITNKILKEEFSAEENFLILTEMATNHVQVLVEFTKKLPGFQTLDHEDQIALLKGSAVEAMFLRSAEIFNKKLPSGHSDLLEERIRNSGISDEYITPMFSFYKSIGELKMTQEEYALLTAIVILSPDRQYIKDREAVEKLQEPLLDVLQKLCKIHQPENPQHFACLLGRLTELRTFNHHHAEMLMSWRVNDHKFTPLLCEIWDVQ
Outline: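 HepG2 cells transiently transfected with multiplexed cis-element reporter units read endogenous transcription factor activity. After 24 h compound exposure, reporter mRNA was quantified by RT-PCR, fluorescent labelling, HpaI digestion and capillary electrophoresis; bidirectional fitting versus DMSO baseline.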

[13] = ATG_GRE_CIS: Attagene CIS-FACTORIAL HepG2 Assay for human Glucocorticoid Response Elements (GRE) (AID 2282947); settings: HepG2 GRE cis-reporter, Attagene multiplex mRNA; actives raise or lower the signal
Outline: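 Reporter transcripts read by RT-PCR with capillary electrophoresis fluorescence after a 24 h chemical exposure of HepG2 cells transiently transfected with multiple cis-element reporter units. Gain or loss fitted against DMSO.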

[14] = ATG_ISRE_CIS: Attagene CIS-FACTORIAL HepG2 Assay for human Interferon Regulatory Factor 1 (IRF1) binding to an Interferon-Stimulated Response Element (ISRE) (AID 2282948); settings: HepG2 ISRE cis-reporter (Attagene), mRNA transcription readout; actives raise or lower the signal
Outline: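 Read-out: fluorescent RT-PCR products resolved by capillary electrophoresis, reporting endogenous transcription factor activity via ISRE-driven reporter mRNA in transfected HepG2 cells dosed for 24 h; gain or loss fitted relative to DMSO.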

[15] = ATG_M_32_CIS: Attagene CIS-FACTORIAL HepG2 Assay for M32 Transcription Factor (Internal Marker) (AID 2282949); settings: HepG2 Attagene cis-factorial M32 reporter, mRNA; actives raise or lower the signal;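 also: background control marker of the multiplexed CIS panel rather than a real target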
Outline: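 HepG2 transfectants (cis-regulated reporter transcription units) dosed 24 h. Reporter mRNA by RT-PCR plus CE, analysed as gain or loss relative to DMSO.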

[16] = ATG_M_06_CIS: Attagene CIS-FACTORIAL HepG2 Assay for M06 Transcription Factor (Internal Marker) (AID 2282950); settings: HepG2 Attagene CIS-FACTORIAL M06 internal marker reporter; actives raise or lower the signal
Outline: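 HepG2 liver cells, 24 h exposure. Reporter transcripts from transfected cis-element constructs quantified by RT-PCR/capillary electrophoresis fluorescence. Bidirectional curve fit against DMSO.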

[17] = molecular target: Hypoxia-inducible factor 1-alpha (Homo sapiens) (UniProt Q16665); assay: ATG_HIF1a_CIS: Attagene CIS-FACTORIAL HepG2 Assay for human Hypoxia Inducible Factor 1 (HIF1A) (AID 2282951); settings: HepG2 Attagene cis-factorial HIF1a reporter transcription; actives raise or lower the signal
Hypoxia-inducible factor 1-alpha (Homo sapiens), sequence (Q16665 whole entry, looked up): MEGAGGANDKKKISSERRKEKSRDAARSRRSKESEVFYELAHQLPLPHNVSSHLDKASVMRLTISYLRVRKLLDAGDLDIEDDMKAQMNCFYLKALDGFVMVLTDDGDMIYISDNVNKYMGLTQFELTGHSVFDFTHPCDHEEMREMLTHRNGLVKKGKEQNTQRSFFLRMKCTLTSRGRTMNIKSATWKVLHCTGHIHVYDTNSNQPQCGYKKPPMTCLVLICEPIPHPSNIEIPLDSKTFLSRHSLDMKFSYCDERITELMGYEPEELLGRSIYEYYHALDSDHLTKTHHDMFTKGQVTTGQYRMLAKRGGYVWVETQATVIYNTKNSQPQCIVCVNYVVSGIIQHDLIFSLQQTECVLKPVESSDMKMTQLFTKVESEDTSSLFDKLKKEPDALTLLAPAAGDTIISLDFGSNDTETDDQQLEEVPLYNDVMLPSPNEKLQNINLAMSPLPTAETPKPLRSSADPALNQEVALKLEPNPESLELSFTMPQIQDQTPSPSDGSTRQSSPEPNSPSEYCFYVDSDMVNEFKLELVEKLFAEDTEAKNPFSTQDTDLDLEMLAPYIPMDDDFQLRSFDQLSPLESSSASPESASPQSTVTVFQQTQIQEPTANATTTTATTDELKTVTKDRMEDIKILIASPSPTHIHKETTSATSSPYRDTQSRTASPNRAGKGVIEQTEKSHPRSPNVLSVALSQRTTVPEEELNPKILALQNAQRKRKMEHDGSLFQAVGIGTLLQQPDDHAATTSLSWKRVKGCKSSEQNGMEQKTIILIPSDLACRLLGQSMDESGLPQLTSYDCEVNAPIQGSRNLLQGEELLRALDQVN
Outline: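 Dosed 24 h, transfected HepG2 cells yielded total RNA whose reporter transcripts were RT-PCR-amplified and sized by capillary electrophoresis using fluorescent labelling; DMSO defined baseline, with gain and loss of signal both fitted.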

[18] = molecular target: Hepatocyte nuclear factor 6 (Homo sapiens) (UniProt Q9UBC0); assay: ATG_HNF6_CIS: Attagene CIS-FACTORIAL HepG2 Assay for human Hepatocyte Nuclear Factor 6 (HNF6) (AID 2282952); settings: HepG2 Attagene cis-factorial HNF6 reporter transcription; actives raise or lower the signal
Hepatocyte nuclear factor 6 (Homo sapiens), sequence (Q9UBC0 whole entry, looked up, the tested form may be a part): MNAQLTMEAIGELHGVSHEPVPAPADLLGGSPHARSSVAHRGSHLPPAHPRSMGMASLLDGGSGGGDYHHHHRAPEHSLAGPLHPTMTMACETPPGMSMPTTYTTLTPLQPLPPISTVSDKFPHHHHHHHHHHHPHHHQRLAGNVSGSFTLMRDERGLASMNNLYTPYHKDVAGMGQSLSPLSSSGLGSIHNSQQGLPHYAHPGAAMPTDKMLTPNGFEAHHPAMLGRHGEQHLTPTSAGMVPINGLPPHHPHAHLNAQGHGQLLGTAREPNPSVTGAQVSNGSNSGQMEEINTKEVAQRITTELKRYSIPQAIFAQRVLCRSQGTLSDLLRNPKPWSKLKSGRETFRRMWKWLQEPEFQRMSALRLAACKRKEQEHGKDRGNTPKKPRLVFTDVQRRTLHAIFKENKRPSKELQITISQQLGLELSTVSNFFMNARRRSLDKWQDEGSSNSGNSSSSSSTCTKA
Outline: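 Readout: fluorescent reporter-transcript fragments resolved by capillary electrophoresis after RT-PCR, reflecting endogenous factor activity in transfected HepG2. Exposure 24 h. Gain or loss of signal fitted bidirectionally against DMSO.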

[19] = molecular target: Heat shock factor protein 1 (Homo sapiens) (UniProt Q00613); assay: ATG_HSE_CIS: Attagene CIS-FACTORIAL HepG2 Assay for human Heat Shock Transcription Factor 1 (HSE) (AID 2282953); settings: HepG2 HSE cis-reporter, Attagene RNA transcription; actives raise or lower the signal
Heat shock factor protein 1 (Homo sapiens), sequence (Q00613 whole entry, looked up, the tested form may be a part): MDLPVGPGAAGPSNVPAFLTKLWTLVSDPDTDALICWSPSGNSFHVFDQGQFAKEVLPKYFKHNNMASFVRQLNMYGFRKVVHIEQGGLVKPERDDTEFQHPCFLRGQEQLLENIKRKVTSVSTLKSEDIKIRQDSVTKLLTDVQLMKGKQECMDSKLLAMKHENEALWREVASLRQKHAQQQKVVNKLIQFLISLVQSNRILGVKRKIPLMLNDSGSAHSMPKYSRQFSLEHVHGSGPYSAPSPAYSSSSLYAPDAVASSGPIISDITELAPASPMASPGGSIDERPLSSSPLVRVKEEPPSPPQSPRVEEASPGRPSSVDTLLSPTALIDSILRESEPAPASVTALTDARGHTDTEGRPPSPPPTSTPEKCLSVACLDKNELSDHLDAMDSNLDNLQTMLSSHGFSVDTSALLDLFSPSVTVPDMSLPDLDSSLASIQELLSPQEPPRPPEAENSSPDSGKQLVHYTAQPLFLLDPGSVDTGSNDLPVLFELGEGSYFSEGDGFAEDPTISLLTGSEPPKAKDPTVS
Outline: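 Endogenous transcription factor activity captured via cis-promoter reporter units transfected into HepG2; treatment lasted 24 h. Fluorescence intensity of reporter fragments analysed with bidirectional curve fitting, DMSO baseline.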

[20] = ATG_MRE_CIS: Attagene CIS-FACTORIAL HepG2 Assay for human Metal Responsive Element (MRE) (AID 2282954); settings: HepG2 MRE cis-reporter transcription, Attagene multiplex; actives raise or lower the signal
Outline: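 Endogenous MRE-dependent transcription read as reporter mRNA in transiently transfected human HepG2 cells at 24 h. RNA reverse-transcribed, PCR-amplified, labelled and resolved by capillary electrophoresis; gain or loss relative to DMSO.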

Measured: AC50

COCc1cnc(C2=NC(C)(C(C)C)C(=O)N2)c(C(=O)O)c1 (centres undefined)
inactive: all assays above

CCOc1nc(F)cc2nc(S(=O)(=O)Nc3c(Cl)cccc3Cl)nn12
inactive: all assays above

CCCCC(O)(Cn1cncn1)c1ccc(Cl)cc1Cl (centres undefined)
active: [2] 50 µM | [4] 50 µM | [6] 12.6 µM | [12] 91.3 µM | [18] 88.4 µM | [19] 76.2 µM | [20] 61.5 µM
inactive: all other assays above

O=C(O)c1c(Cl)ccc2cc(Cl)cnc12
inactive: all assays above

CCNP(=S)(OC)O/C(C)=C/C(=O)OC(C)C (centres undefined)
active: [6] 13.4 µM
not listed: [12]
inactive: all other assays above

CN=C=S
active: [20] 26.1 µM
not listed: [13]
inactive: all other assays above

CCC(C)n1c(=O)[nH]c(C)c(Br)c1=O (centres undefined)
not listed: [13]
inactive: all other assays above

CC1(C)C(C(=O)OC(C#N)c2cccc(Oc3ccccc3)c2)C1(C)C (centres undefined)
active: [20] 10.8 µM
not listed: [13]
inactive: all other assays above

OC(c1ccc(Cl)cc1)(c1ccc(Cl)cc1)C(Cl)(Cl)Cl
inactive: all assays above

Cc1c(COC(=O)[C@@H]2[C@H](/C=C(\Cl)C(F)(F)F)C2(C)C)cccc1-c1ccccc1
active: [6] 20.9 µM
not listed: [13]
inactive: all other assays above

CS(=O)(=O)c1ccc(C(=O)C2C(=O)CCCC2=O)c([N+](=O)[O-])c1
inactive: all assays above

COCC(=O)N(c1c(C)cccc1C)C(C)C(=O)OC (centres undefined)
not listed: [13]
inactive: all other assays above

COP(=S)(OC)Oc1ccc([N+](=O)[O-])c(C)c1
active: [4] 28.9 µM | [6] 13.7 µM | [20] 50 µM
inactive: all other assays above

COc1ccc(-c2ccccc2)cc1NNC(=O)OC(C)C
active: [13] 13.2 µM | [17] 22.8 µM | [19] 50 µM | [20] 22.7 µM
inactive: all other assays above
